Several values for one entry are separate records, joined by “and”; a condition that tells them apart may be missing. Equal values may be shown once. More than one record can exist for a structure, and the calls need not agree. Activity calls are given as the source filed them. Rule for the calls: active = hit-call score of the fitted dose curve at least 0.9, where 1 is the maximum; inactive = score below 0.9.
Columns and labels:
[1] = read-out: Human Leukocyte Antigen - DR isotype (HLADR), HLA-DRA (gene 3122); test: BSK_BE3C_HLADR: BioMAP Diversity Plus: BE3C Assay for Human Leukocyte Antigen - DR isotype (HLADR) Biomarker Activity (AID 2283032); settings: primary human bronchial epithelial cells; actives raise or lower the signal
Method in brief: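 ELISA read-out of HLA-DR on human lung bronchial epithelial primary cells, measured 24 h post-dosing. Both increases and decreases were scored relative to DMSO vehicle.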

[2] = read-out: Vascular cell adhesion molecule 1 (VCAM1), VCAM1 (gene 7412); test: BSK_4H_VCAM1: BioMAP Diversity Plus: 4H Assay for Vascular cell adhesion molecule 1 (VCAM1) Biomarker Activity (AID 2283033); settings: primary human endothelial cells (HUVEC); actives raise or lower the signal
Method in brief: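 ELISA read-out of VCAM-1 on human umbilical vein endothelium 24 hours after chemical dosing; gain or loss of signal was fitted relative to DMSO, with sulforhodamine B staining of parallel cultures flagging overt cytotoxicity.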

[3] = read-out: Interferon-gamma inducible Protein 10 (IP10), CXCL10 (gene 3627); test: BSK_BE3C_IP10: BioMAP Diversity Plus: BE3C Assay for Interferon-gamma inducible Protein 10 (IP10) Biomarker Activity (AID 2283034); settings: primary human bronchial epithelial cells; actives raise or lower the signal
Method in brief: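 Chemical is dosed onto human lung bronchial epithelial primary cells, cultures are incubated 24 h, and IP-10 is then quantified by ELISA. Gain or loss of signal is fitted in both directions relative to DMSO.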

[4] = read-out: Monokine induced gamma interferon (MIG), CXCL9 (gene 4283); test: BSK_BE3C_MIG: BioMAP Diversity Plus: BE3C Assay for Monokine induced gamma interferon (MIG) Biomarker Activity (AID 2283035); settings: primary human bronchial epithelial cells; actives raise or lower the signal
Method in brief: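 Primary human bronchial epithelial cells treated for 24 h; MIG levels measured by ELISA, fitted bidirectionally versus DMSO. Parallel SRB total-protein staining assessed cytotoxicity.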

[5] = read-out: Transforming growth factor beta 1 (TGFb1), TGFB1 (gene 7040); test: BSK_BE3C_TGFb1: BioMAP Diversity Plus: BE3C Assay for Transforming growth factor beta 1 (TGFb1) Biomarker Activity (AID 2283036); settings: primary human bronchial epithelial cells; actives raise or lower the signal
Method in brief: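 Primary human lung bronchial epithelial cells; compound exposure 24 h; TGF-b1 by ELISA; bidirectional fit, DMSO baseline. Parallel SRB total-protein staining for cytotoxicity.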

[6] = read-out: Plasminogen activator inhibitor-1 (PAI1), SERPINE1 (gene 5054); test: BSK_BE3C_PAI1: BioMAP Diversity Plus: BE3C Assay for Plasminogen activator inhibitor-1 (PAI1) Biomarker Activity (AID 2283037); settings: primary human bronchial epithelial cells; actives raise or lower the signal
Method in brief: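 Primary human lung bronchial epithelial cells; chemical dosing; 24 h; PAI-1 measured by ELISA; bidirectional fit referenced to DMSO as negative control.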

[7] = read-out: urokinase plasminogen activator (uPA), PLAU (gene 5328); test: BSK_BE3C_uPA: BioMAP Diversity Plus: BE3C Assay for urokinase plasminogen activator (uPA) Biomarker Activity (AID 2283038); settings: primary human bronchial epithelial cells; actives raise or lower the signal
Method in brief: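 ELISA read-out of uPA in human lung primary bronchial epithelial cultures, 24 h post-dosing. Gain or loss of signal fitted bidirectionally relative to DMSO baseline; cytotoxicity checked in parallel cultures via SRB total protein stain.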

[8] = read-out: Urokinase-type plasminogen activator receptor (uPAR), PLAUR (gene 5329); test: BSK_BE3C_uPAR: BioMAP Diversity Plus: BE3C Assay for Urokinase-type plasminogen activator receptor (uPAR) Biomarker Activity (AID 2283039); settings: primary human bronchial epithelial cells; actives raise or lower the signal
Method in brief: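 Human bronchial epithelial primary cells; chemical exposure 24 h; uPAR by ELISA; bidirectional fit vs DMSO control.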

[9] = read-out: Interleukin-6 (IL6), IL6 (gene 3569); test: BSK_CASM3C_IL6: BioMAP Diversity Plus: CASM3C Assay for Interleukin-6 (IL6) Biomarker Activity for (AID 2283040); settings: primary human coronary artery smooth muscle cells; actives raise or lower the signal
[10] = read-out: Tissue plasminogen activator (tPA), PLAT (gene 5327); test: BSK_BE3C_tPA: BioMAP Diversity Plus: BE3C Assay for Tissue plasminogen activator (tPA) Biomarker Activity (AID 2283041); settings: primary human bronchial epithelial cells; actives raise or lower the signal
Method in brief: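 Primary human lung bronchial epithelial cultures receive test chemical; after 24 h, tPA is quantified by ELISA, and gain or loss of signal is fitted bidirectionally relative to DMSO baseline.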

[11] = read-out: Interleukin-8 (IL8), CXCL8 (gene 3576); test: BSK_CASM3C_IL8: BioMAP Diversity Plus: CASM3C Assay for Interleukin-8 (IL8) Biomarker Activity (AID 2283042); settings: primary human coronary artery smooth muscle cells; actives raise or lower the signal;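 note: IL-8 protein level quantified by ELISA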
[12] = read-out: Human Leukocyte Antigen - DR isotype (HLADR), HLA-DRA (gene 3122); test: BSK_CASM3C_HLADR: BioMAP Diversity Plus: CASM3C Assay for Human Leukocyte Antigen - DR isotype (HLADR) Biomarker Activity (AID 2283043); settings: primary human coronary artery smooth muscle cells; actives raise or lower the signal;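 note: cell-surface HLA-DR protein level quantified by ELISA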
[13] = read-out: Macrophage colony-stimulating factor (MCSF), CSF1 (gene 1435); test: BSK_CASM3C_MCSF: BioMAP Diversity Plus: CASM3C Assay for Macrophage colony-stimulating factor (MCSF) Biomarker Activity (AID 2283044); settings: primary human coronary artery smooth muscle cells; actives raise or lower the signal;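 note: M-CSF protein amount quantified by ELISA after 24 h exposure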
[14] = read-out: Low-density lipoprotein receptor (LDLR), LDLR (gene 3949); test: BSK_CASM3C_LDLR: BioMAP Diversity Plus: CASM3C Assay for Low-density lipoprotein receptor (LDLR) Biomarker Activity (AID 2283045); settings: primary human coronary artery smooth muscle cells; actives raise or lower the signal;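 note: LDLR protein level on the cell surface quantified by ELISA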
[15] = read-out: Monocyte Chemoattractant Protein-1 (MCP1), CCL2 (gene 6347); test: BSK_CASM3C_MCP1: BioMAP Diversity Plus: CASM3C Assay for Monocyte Chemoattractant Protein-1 (MCP1) Biomarker Activity (AID 2283046); settings: primary human coronary artery smooth muscle cells; actives raise or lower the signal;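 note: MCP-1 level quantified by ELISA 24 h after dosing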
[16] = BSK_CASM3C_Proliferation: Cell Proliferation Assessment in the BioMAP Diversity Plus: CASM3C Assay (AID 2283047); settings: primary human coronary artery smooth muscle cells;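 note: sulforhodamine B total protein stain as relative cell number at 560 nm; sub-confluent cells exposed 48 h before staining; fitted both ways against DMSO so gain or loss of cell number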
[17] = read-out: Monokine induced gamma interferon (MIG), CXCL9 (gene 4283); test: BSK_CASM3C_MIG: BioMAP Diversity Plus: CASM3C Assay for Monokine induced gamma interferon (MIG) Biomarker Activity (AID 2283048); settings: primary human coronary artery smooth muscle cells; actives raise or lower the signal
[18] = read-out: serum amyloid A (SAA), SAA1 (gene 6288); test: BSK_CASM3C_SAA: BioMAP Diversity Plus: CASM3C Assay for serum amyloid A (SAA) Biomarker Activity (AID 2283049); settings: primary human coronary artery smooth muscle cells; actives raise or lower the signal;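 note: SAA protein level quantified by ELISA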
[19] = BSK_CASM3C_SRB: Viability Assessment in the BioMAP Diversity Plus: CASM3C Assay (AID 2283050); settings: primary human coronary artery smooth muscle cells;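 note: total protein by SRB staining as cytotoxicity measure in parallel cultures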
[20] = read-out: Thrombomodulin, THBD (gene 7056); test: BSK_CASM3C_Thrombomodulin: BioMAP Diversity Plus: CASM3C Assay for Thrombomodulin Biomarker Activity (AID 2283051); settings: primary human coronary artery smooth muscle cells; actives raise or lower the signal;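 note: thrombomodulin protein level measured by ELISA 24 h after dosing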

Measured: AC50

COC(=O)c1c(Cl)nn(C)c1S(=O)(=O)NC(=O)Nc1nc(OC)cc(OC)n1
inactive: all assays above

COC(=O)c1ccccc1S(=O)(=O)NC(=O)Nc1nc(OC(F)F)cc(OC(F)F)n1
not listed: [3]
inactive: all other assays above

CCCCOC(=O)C(C)Oc1ccc(Oc2ccc(C(F)(F)F)cn2)cc1 (stereo unspecified)
inactive: all assays above

CC(C)(C)[C@@H](O)[C@@H](Cc1ccc(Cl)cc1)n1cncn1
inactive: all assays above

CC(C)(c1ccc(O)cc1)c1ccc(O)cc1
active: [2] 7.53 µM | [6] 24.3 µM | [10] 8.08 µM | [20] 8.47 µM
inactive: [1] | [2] | [4] | [5] | [6] | [7] | [8] | [9] | [10] | [11] | [12] | [13] | [14] | [15] | [16] | [17] | [18] | [19] | [20]

N[C@@H](Cc1cc(I)c(Oc2ccc(O)c(I)c2)c(I)c1)C(=O)O
active: [3] 21.3 µM | [6] 18.8 µM | [10] 16 µM
inactive: all other assays above

COC(=O)c1ccc(CNS(C)(=O)=O)cc1S(=O)(=O)NC(=O)Nc1nc(OC)cc(OC)n1
inactive: all assays above

C#C[C@]1(O)CC[C@H]2[C@@H]3CCC4=CC(=O)CC[C@@H]4[C@H]3CC[C@@]21CC
active: [18] 6.06 µM
not listed: [3]
inactive: all other assays above

CCCCC(CC)CN1C(=O)C2C3C=CC(C3)C2C1=O (stereo unspecified)
active: [1] 15.7 µM | [3] 18.2 µM | [6] 28.1 µM
inactive: all other assays above

CCOC(=O)c1ccc(O)cc1
inactive: all assays above

S=C(S)NCCNC(=S)S.[Mn+2].[S-]C([S-])=NCCN=C([S-])[S-].[Zn+2]
active: [1] 8.2 µM and 10 µM | [2] 10 µM | [7] 209 nM and 1.08 µM and 2.73 µM | [12] 10 µM | [13] 5.89 µM | [14] 10 µM and 5.32 µM | [16] 14.2 µM [middle of 4 runs]
inactive: [1] | [2] | [4] | [5] | [6] | [7] | [8] | [9] | [10] | [11] | [12] | [13] | [14] | [15] | [16] | [17] | [18] | [19] | [20]

c1ccc(Nc2ccccc2)cc1
active: [5] 3.97 µM
inactive: all other assays above

COCCO
inactive: all assays above

COc1nc(C)nc(NC(=O)NS(=O)(=O)c2ccccc2OCCCl)n1
active: [15] 441 nM
inactive: all other assays above

CC(C)CCCCCCc1ccc(O)cc1
active: [1] 26.2 µM | [2] 7.96 µM | [3] 14.7 µM | [4] 33.4 µM | [5] 26.2 µM | [6] 31 µM | [7] 31.6 µM | [8] 33.3 µM | [9] 36.9 µM | [10] 14.5 µM | [11] 36.2 µM | [12] 28.8 µM | [13] 31.2 µM | [15] 34300 nM | [16] 15 µM | [17] 35.8 µM | [18] 30.9 µM | [19] 32.6 µM | [20] 4.65 µM

CCCN(CCC)C(=O)SCC
inactive: all assays above

C=CCOC(Cn1ccnc1)c1ccc(Cl)cc1Cl (stereo unspecified)
not listed: [3]
inactive: all other assays above

C[C@]12CC[C@@H]3c4ccc(O)cc4C[C@@H](CCCCCCCCCS(=O)CCCC(F)(F)C(F)(F)F)[C@H]3[C@@H]1CC[C@@H]2O (stereo partly specified)
active: [14] 2.73 µM
inactive: all other assays above

N#CSCSc1nc2ccccc2s1
active: [1] 6.17 µM and 12.1 µM | [2] 5.21 µM and 12.8 µM | [4] 9.86 µM and 12.2 µM | [5] 11.2 µM | [6] 4.99 µM and 11.8 µM | [7] 6.61 µM and 12.1 µM | [8] 5.42 µM and 11.5 µM | [9] 8.6 µM and 36.5 µM | [10] 5.25 µM | [11] 10.8 µM and 31.2 µM | [12] 2.62 µM and 36.7 µM | [13] 6.33 µM and 26.9 µM | [14] 8.61 µM | [15] 9.06 µM and 29.6 µM | [16] 1.33 µM and 5.49 µM | [17] 7.5 µM and 18.8 µM | [18] 4.93 µM and 33.5 µM | [19] 11.9 µM and 31.5 µM | [20] 36.7 µM
inactive: [5] | [10] | [14] | [20]

CCOC(=O)NCCOc1ccc(Oc2ccccc2)cc1
active: [1] 15.7 µM | [16] 7.68 µM
inactive: all other assays above

CC1(C)C(C=C(Cl)Cl)C1C(=O)OCc1cccc(Oc2ccccc2)c1 (stereo unspecified)
active: [9] 6.26 µM | [20] 13.4 µM
inactive: all other assays above

CCOC(=O)C(C)Oc1ccc(Oc2cnc3cc(Cl)ccc3n2)cc1 (stereo unspecified)
not listed: [5]
inactive: all other assays above

CCCCCOC(=O)COc1cc(N2C(=O)C3=C(CCCC3)C2=O)c(F)cc1Cl
active: [13] 14.4 µM | [16] 12.6 µM | [17] 25.5 µM
inactive: all other assays above

C[C@]12C[C@H](O)[C@H]3[C@@H](CCC4=CC(=O)CC[C@@]43C)[C@@H]1CC[C@@H]2C(=O)CO
active: [3] 34.8 µM | [9] 0.447 µM | [11] 0.551 µM | [14] 21.1 µM | [15] 573 nM | [16] 0.397 µM | [18] 0.668 µM
not listed: [13]
inactive: all other assays above

From PubChem BioAssay (EPA / NIEHS)
